Experimental findings from PubChem BioAssay (NCATS) are described below.

Molecules are shown by their SMILES. Inconclusive results are not listed. Unmarked numbers belong to inactive results. Active and inactive are the calls of the source. The call rests on the fitted dose curve; in most records, active means well fitted inhibition curve with a large enough effect; inconclusive means small, poorly fitted or top-dose-only effect; inactive means flat fitted curve, though single readings scatter.

Common to all, as to assay: Cytotoxic Profiling of Annotated Libraries Using Quantitative High-Throughput Screening (AID 1296008); further: nearly all actives have a fitted effect of over 60% in size
Holding throughout (details): Five cell lines viability, CellTiter-Glo ATP luminescence, 48-72 h; max response: hits give low values
For orientation: In ATP-based viability assays light output follows the ATP content of the culture.

The test system of one assay is CRL-7250. In short, it runs like this: (§1)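 Cells exposed to compounds for 48 or 72 hr at 37 degrees Celsius. Viability read as ATP-coupled luminescence with CellTiter-Glo after 10 min at room temperature.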
Another assay relates to HEK293. In short, it runs like this: as §1
A further assay has as its system HaCat. In short, it runs like this: as §1
Another assay concerns KB-3-1. The essentials: as §1
The next assay concerns NIH3T3. The essentials:
as §1
On the % scale 0 is the no-effect control and ±100 the full control effect; potency means the concentration at half of the fitted maximal effect.

In the case of `CC1=C2C[C@H]3O[C@@]3(C)CCC3O[C@@]3(C)C[C@@]2(O)OC1=O` (stereo not given in full), the compound was called inactive in the assay with CRL-7250 and in the assay on KB-3-1. Moreover, the results for the max response in the assay on HEK293, with HaCat and with NIH3T3 were -4.05%, -4.97% and 2.41%, respectively.

Regarding `CC1OC(OC2C(OC3C(O[C@H]4CC[C@@]5(C)C(CC[C@]6(C)C5C(=O)C=C5C7CC(C)(C)CC(O)[C@]7(C)CC[C@]56C)C4(C)C)OC(C(=O)O)C(O)C3O)OCC(O)C2O)C(O)C(O)C1O` (stereo not given in full), the max response with CRL-7250 was -0.894%; with HEK293 it was 2.13%; in the assay on HaCat, -1.72%; with KB-3-1, -2.68%; in the assay on NIH3T3, -3.29%.

As to `C=C[C@]1(C)C=C2CCC3C(C)(CCC[C@@]3(C)C(=O)O)C2CC1` (stereo not given in full), the call in the assay with CRL-7250 was inactive. In addition, the max response is 0.507% in the assay on HEK293, -0.617% in the assay with HaCat, 8.11% in the assay on KB-3-1 and -2.38% in the assay with NIH3T3.

Take `CC12CCC3c4ccc(O)cc4CCC3C1CC(OC1OC(C(=O)O)C(O)C(O)C1O)C2O` (stereo not given): the max response with CRL-7250 was -23.2%; with HEK293, 4.04%; in the assay on HaCat, -15%; in the assay on NIH3T3, 4.17%. Moreover, the compound was called inactive in the assay with KB-3-1.

In the case of `CC(=O)O[C@@H]1[C@@H](OC(=O)/C=C/c2ccccc2)[C@@H](OC(C)=O)[C@H](O[C@H]2[C@@H]3C=CO[C@@H](O[C@@H]4O[C@H](CO)[C@@H](O)[C@H](O)[C@H]4O)[C@@H]3[C@@]3(CO)O[C@@H]23)O[C@H]1C`, the call in the assay on CRL-7250 and with KB-3-1 was inactive. The figures for the max response with HEK293, with HaCat and in the assay with NIH3T3 were -5.93%, -11.2% and -0.931%, respectively.

As to `CC1=CCC2C(C)(C)CCC[C@]2(C)[C@@]12CC[C@](C)(CC(=O)O)O2` (stereo not given in full), the max response was -19.8% with CRL-7250; -11.7% in the assay on HEK293; -3.64% with HaCat; -6.84% in the assay on KB-3-1; -1.28% in the assay with NIH3T3.

As to `O=C(CSc1nc2c(c(=O)n1-c1ccccc1)SCC2)Nc1ccc(-c2ccccc2)cn1`, the Potency in the assay with CRL-7250 was 231 nM (active); in the assay with HEK293 it was 41.1 nM (active); in the assay on KB-3-1, 46.1 nM (active); in the assay with NIH3T3, 58 nM (active). Moreover, the max response in the assay with HaCat was -7.15%.

With `CC12CCC(=O)C=C1C(O)CC1C2C(O)CC2(C)C1CC[C@]2(O)C(=O)CO` (stereo not given in full), the result in the assay on CRL-7250 and in the assay on KB-3-1 was inactive. Further, the values for the max response in the assay with HEK293, in the assay with HaCat and in the assay with NIH3T3 were -5.89%, 0.87% and 0.282%, respectively.

For `CC1(C)CC[C@]2(CO[C@@H]3O[C@H](CO)[C@@H](O)[C@H](O)[C@H]3O)[C@@H](O)C[C@]3(C)C(=CCC4[C@@]5(C)CC[C@H](O[C@@H]6O[C@H](CO[C@@H]7O[C@H](CO[C@@H]8OC[C@@H](O)[C@H](O)[C@H]8O)[C@@H](O)[C@H](O)[C@H]7O)[C@@H](O)[C@H](O)[C@H]6O)C(C)(C)C5CC[C@]43C)[C@@H]2C1` (stereo not given in full), the max response was -5.37% in the assay with CRL-7250; -6.51% in the assay on HEK293; -32.8% in the assay with HaCat; -2.27% in the assay with KB-3-1; -21.6% with NIH3T3.

For `COc1ccc(C(=O)n2c(C)c(Cc3cccc(O[C@@H](C)C(=O)O)c3)c3cc(OC(F)(F)F)ccc32)cc1`, the max response in the assay with CRL-7250 is -19.1%; in the assay with HEK293, -1.86%; in the assay with HaCat it was -6.22%; in the assay with KB-3-1, 0.537%; with NIH3T3 it was 2.93%.

For the compound `C/C=C(\C)C(=O)O[C@@H]1CC2[C@@H](CC=C3C[C@@H](O[C@H]4C[C@H](OC)[C@H](O[C@H]5C[C@H](OC)[C@H](O[C@@H]6O[C@H](C)[C@@H](O[C@H]7C[C@H](OC)[C@H](O[C@@H]8O[C@H](CO)[C@@H](O)[C@H](O)[C@H]8O)[C@@H](C)O7)[C@H](OC)[C@H]6O)[C@@H](C)O5)[C@@H](C)O4)CC[C@@]32C)[C@@]2(O)CC[C@H](C(C)=O)[C@@]12C` (stereo not given in full), the max response in the assay on CRL-7250 was 3.18%; with HEK293 it was -3.44%; with HaCat, -4.54%; in the assay on KB-3-1, 8.46%; in the assay with NIH3T3, -3.87%.

As to `CC(C)=CCC/C(C)=C/CO[C@@H]1O[C@H](CO)[C@@H](O)[C@H](O)[C@H]1O`, the figures for the max response in the assay with CRL-7250, with HEK293 and in the assay with NIH3T3 were -5.48%, 1.41% and -9.17%, respectively. In addition, the call with HaCat and with KB-3-1 was inactive.

Take `C=C1C(=O)OC2C1C(O)CC1(C)C(O)CCC(C=O)C21` (stereo not given): the call in the assay on CRL-7250 and in the assay with KB-3-1 was inactive. Also, the max response in the assay with HEK293 is -0.284%; in the assay with HaCat it was -11.8%; in the assay on NIH3T3 it was -0.523%.

On to `C[C@H](C/C=C/C(C)(C)O)[C@H]1CC[C@@]2(C)[C@@H]3[C@@H](O[C@@H]4O[C@H](CO)[C@@H](O)[C@H](O)[C@H]4O)C=C4C(CC[C@H](O)C4(C)C)[C@]3(C=O)CC[C@]12C` (stereo not given in full), for which the max response with CRL-7250 is -2.26%; with HEK293, -5.89%; in the assay on HaCat, -5.49%; with KB-3-1 it was 8.11%; with NIH3T3, 3.81%.
